Test results as given in the GenesisPotency data set.
Among all 290,000 compounds or so, about 3,000 (1%) were called active. This is one part of a sample in which actives are shown more often than they occur. Cut-off read from the data, not from the text of the source: active = inhibition mostly above about 36% (no sharp cut-off); inactive = mostly below about 34%.

target: T1, Nucleotide-binding oligomerization domain-containing protein 1, Homo sapiens (UniProt Q9Y239); test: NOD1 signaling inhibitors, primary screen, cell-based, luminescence, uHTS (AID 1578)
T1 sequence (whole entry): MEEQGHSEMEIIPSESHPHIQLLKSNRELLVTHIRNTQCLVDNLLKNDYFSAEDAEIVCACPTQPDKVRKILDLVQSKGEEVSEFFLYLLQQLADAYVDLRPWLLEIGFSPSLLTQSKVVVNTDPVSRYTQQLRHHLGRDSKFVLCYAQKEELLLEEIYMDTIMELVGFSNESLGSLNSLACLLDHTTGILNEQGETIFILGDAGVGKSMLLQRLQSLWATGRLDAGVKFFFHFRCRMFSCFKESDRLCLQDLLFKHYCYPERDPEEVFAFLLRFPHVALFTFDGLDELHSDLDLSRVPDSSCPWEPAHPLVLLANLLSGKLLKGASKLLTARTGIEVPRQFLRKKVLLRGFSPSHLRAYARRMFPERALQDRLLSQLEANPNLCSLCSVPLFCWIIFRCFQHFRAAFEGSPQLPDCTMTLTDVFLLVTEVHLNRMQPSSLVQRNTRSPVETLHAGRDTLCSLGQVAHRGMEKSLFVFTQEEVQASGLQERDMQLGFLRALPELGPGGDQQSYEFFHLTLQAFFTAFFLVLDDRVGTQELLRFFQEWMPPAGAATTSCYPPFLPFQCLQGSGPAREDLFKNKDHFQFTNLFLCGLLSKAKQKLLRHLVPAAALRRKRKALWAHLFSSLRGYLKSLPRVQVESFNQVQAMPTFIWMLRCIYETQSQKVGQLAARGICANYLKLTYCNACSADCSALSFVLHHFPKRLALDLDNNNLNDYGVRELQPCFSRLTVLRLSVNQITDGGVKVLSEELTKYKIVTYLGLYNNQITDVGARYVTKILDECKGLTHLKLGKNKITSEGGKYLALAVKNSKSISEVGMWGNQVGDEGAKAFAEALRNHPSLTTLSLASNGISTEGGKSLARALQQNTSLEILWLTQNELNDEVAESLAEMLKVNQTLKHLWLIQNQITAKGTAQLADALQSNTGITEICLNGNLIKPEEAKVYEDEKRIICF

outcome, active:
O=C(COc1ccc(Br)cc1)Nc1ccc(Cc2ccncc2)cc1
CNC(=O)c1nnsc1S(=O)(=O)c1ccc(Cl)cc1
Cn1c2ccccc2c(=O)c2c(=O)n(C3CCCCC3)c(-c3ccco3)nc21
c1ccc(C2=Nn3c(nnc3-c3ccncc3)SC2)cc1
O=c1cc(CSc2ccc(Cl)cc2)nc(-c2ccccn2)[nH]1
CCCCN(c1ccccc1)c1ncnc(N)c1[N+](=O)[O-]
CN(C)c1ccc(C(=O)Nc2nnc(-c3ccc(Cl)cc3)o2)cc1
O=C(N/N=C/c1ccccn1)c1cc(-c2ccc(Br)cc2)nc2ccccc12
O=C(NC1CCCCC1)C(c1cccnc1)N(C(=O)CCl)c1cccc(Cl)c1 (stereo not given)
COc1ccccc1-c1nnc(SCC(=O)Nc2nc(-c3ccccc3)cs2)n1C
COc1ccc(-c2cc(=O)oc3c(C)c(OC(=O)c4cccs4)ccc23)cc1
CC1=C(C(=O)OCc2ccc3c(c2)OCO3)C(c2ccc(O)c([N+](=O)[O-])c2)NC(=O)N1 (stereo not given)
COc1ccc(OC)c(CCNC(=O)C(C)n2nc(C)c3c(C)n(-c4ccc(C)cc4)nc3c2=O)c1 (stereo not given)
COc1ccc2c(C(=O)CCl)c[nH]c2c1
O=C(Nc1ccc(Cl)c(Cl)c1)Nc1ccccc1NS(=O)(=O)c1cccs1
NC(=O)c1sc2nc3c(c(-c4ccccc4)c2c1N)CCC3
COc1cccc(CN(C)C(=O)c2cc(COc3ccc4ncccc4c3)on2)c1
CC(C)Cn1c(N)c(C(=O)CSc2ccc3c(c2)OCCO3)c(=O)n(C)c1=O
CN(C)CC(CCC(CN(C)C)C(=O)c1ccccc1)C(=O)c1ccccc1.Cl (stereo not given)
CNc1nc(-c2ccc3c(c2)CCN3S(=O)(=O)c2ccccc2)c(C)s1
CCCCCCCCC[n+]1cccc2c3ccccc3ccc21.[Br-]
Cc1ccc(-n2[nH]c(C)c(/C=N/Nc3ccc([N+](=O)[O-])cc3[N+](=O)[O-])c2=O)cc1C
C/C(=N\NC(=O)C(c1ccccc1)c1ccccc1)c1ccccn1
CCCc1nc2c(=O)n(C)c(=O)nc-2n(C)n1
Cc1cccc(C)c1OCC(=O)OC/C(O)=C(\C#N)c1nc2ccccc2[nH]1
O=C(CCl)N(c1ccccc1)c1ccccc1
O=C(Nc1nc(-c2cc(F)ccc2F)cs1)c1ccccn1
CCOC(=O)CC1CCCCN1C(=O)c1cc(COc2cccc3cnccc23)on1 (stereo not given)
O=C(NCCc1ccccc1)c1ccc2c(c1)OCCCO2
c1ccc(CN2CCN(c3ncnc4c3[nH]c3ccccc34)CC2)cc1
Cc1ccc(Cc2cnc(N3C(=N)SC(C)C3=O)s2)cc1 (stereo not given)
CC(C)(C)c1ccc(-n2ncc3c2CCCC3NC(=O)C2(C(N)=O)CC2)cc1 (stereo not given)
CCOc1ccc(Nc2ncnc3ccc([N+](=O)[O-])cc23)cc1
COc1ccc(Br)cc1/C=C/C(=O)c1ccc(NC(C)=O)cc1
COc1ccc(-c2cc(C(F)(F)F)nc(S(=O)(=O)CCCC(=O)Nc3cccc(O)c3)n2)cc1OC
CCc1c(C)sc2nc(C(C)C)nc(SCC(=O)N3CCc4ccccc4C3)c12
Nc1ncnc(N2CCc3ccccc32)c1[N+](=O)[O-]
Cc1cc(C)cc(NC(=O)CSc2nnc(Cc3cccn3C)n2-c2ccc(F)cc2)c1
O=C(c1ccc(S(=O)(=O)c2cccc(Cl)c2)c([N+](=O)[O-])c1)N1CCN(Cc2ccccc2)CC1
O=C(OCn1ncc(Cl)c(Cl)c1=O)c1cccc(C(F)(F)F)c1
CN(C)S(=O)(=O)N1CCC(Oc2cccc(C(=O)NC3CCCCCC3)c2)CC1
COc1cccc(C(=O)c2sc(NC(C)C)nc2N)c1
CCc1nnc(NC(=O)c2ccc(Cl)c(S(=O)(=O)N3CCc4ccccc43)c2)s1
COc1ccc(C)cc1NC(=O)c1ccccc1NS(=O)(=O)c1ccc(Cl)s1
Cc1ccc(NC(=O)O/N=C/c2c(C)nn(C(C)(C)C)c2C)cc1Cl
O=[N+]([O-])c1ccc(O)c(-c2cc(C(F)(F)F)nc(-c3ccccc3)n2)c1
CCCc1nnc(NC(=O)c2nc(S(=O)(=O)Cc3ccc(C)cc3)ncc2Cl)s1
CCCOc1cccc(-c2cc(C(=O)N/N=C/c3ccccn3)c3ccccc3n2)c1
O=C(NC1CCCCC1)c1sc(=S)n2c1[nH]c(=O)c1ccccc12
COC(=O)C1CCCCN1C(=O)c1cc(COc2cccc3cnccc23)on1 (stereo not given)
COc1cccc(CNc2ncnc3cc(Cl)ccc23)c1
Cc1nc2ccc(NS(=O)(=O)c3ccc(F)c(C)c3)cc2[nH]1
Cc1ccc(-c2csc(NC(=O)c3ccc4c(=O)n5c(nc4c3)CCCCC5)n2)cc1
COc1ccc(Nc2ncnc3ccc(Br)cc23)cc1OC
Cn1c(Sc2ccc(Br)cc2)c(C=O)c2ccccc21
CN(Cc1ccccc1)C1=CC(=[N+]2CCCCC2)CC(C)(C)C1.[I-]
COC(CN(C(=O)CCl)C(C(=O)NC1CCCCC1)c1ccccc1C)OC (stereo not given)
O=C(CN1C(=O)c2ccccc2S1(=O)=O)c1ccc2c(c1)OCCO2
O=c1c2cc(Br)ccc2nc(-c2cccc(C(F)(F)F)c2)n1O
O=S1(=O)Nc2c(ccc3cccnc23)-c2ccccc21
O=C(OCn1ncc(Br)c(Br)c1=O)c1ccccc1Cl
O=C(NC(NC(=S)Nc1ccc(Cl)cc1Cl)C(Cl)(Cl)Cl)c1cccc([N+](=O)[O-])c1 (stereo not given)
CCc1cc(C(=O)NC2CCCc3c2cnn3-c2cccc(C)c2C)n(C)n1 (stereo not given)
S=C(NCCc1ccccc1)Nc1cccc2cnccc12
Cc1[nH]c2ccccc2c1C(=O)CCl
O=c1[nH]c(=O)n(Cc2ccco2)c2c1C(C(F)(F)F)(C(F)(F)F)N=C(c1ccc(F)cc1)N2
Cc1ccc(N(C(=O)CCl)C(C(=O)NC2CCCCC2)c2cccnc2)cc1C (stereo not given)
CCCc1cc(=O)n2[nH]cc(-c3ccc(Cl)cc3)c2n1
CCCCN(CC)S(=O)(=O)c1ccc(C(=O)Nc2nnc(-c3cccs3)o2)cc1
O=C1N/C(=N\N=C\c2ccccn2)SC1Cc1cccc(SC(F)F)c1 (stereo not given)
COc1ccc(NC(=O)/C(Cl)=C(/Cl)S(=O)Cc2ccccc2Cl)cn1 (stereo not given)
CCOc1ccc(/C=C/C(O)=C2/C(=O)N(C)C3(C)CC2c2ccccc2O3)cc1OC (stereo not given)
CCc1ccc(NC(=O)C2CCN(S(=O)(=O)c3ccc4c(c3)CC(C)N4C(C)=O)CC2)cc1 (stereo not given)
O=C(N/N=C/c1ccccn1)c1sc2ccccc2c1Cl
O=C(Nc1ccc(S(=O)(=O)Nc2ccc(F)cc2)cc1)c1ccc(CN2CCOCC2)cc1
COc1ccccc1/C=C/C(=O)c1c2c(c(C)[nH]c1=O)CCCC2
O=c1c2cc(Cl)ccc2nc(-c2ccc(Cl)c(Cl)c2)n1O
CCCC1/C(=N/O)CC(c2ccccc2)NC1c1ccccc1 (stereo not given)
CC(=O)NC(=C(Cl)Cl)S(=O)(=O)c1ccccc1
Cc1csc2ncnc(N3CCN(C(=O)Nc4ccc(OC(F)(F)F)cc4)CC3)c12
CN(C)S(=O)(=O)c1cccc(NC(=O)c2ccc(COc3ccccc3)cc2)c1
O=C(CCl)N(Cc1ccccc1)c1ccccc1
COc1ccc(-c2cc(=O)oc3cc(OC(=O)C4CCCCC4)c(Cl)cc23)cc1
CSCc1nnc(NC(=O)c2ccc(S(=O)(=O)N(CC(C)C)CC(C)C)cc2)o1
O=C(N/N=C/c1ccc([N+](=O)[O-])s1)c1cccc(Br)c1
O=C(Sc1cccc2cccnc12)c1ccccc1Br
COc1ccc(-[n+]2c(C)cc(/C=C3\Sc4ccccc4N3C)cc2C)cc1.[I-]
CC(C)c1noc2ncc(C(=O)c3cc(Cl)cc(Cl)c3O)cc12
Cc1ccc(-n2c(-c3ccc(Br)cc3)c[n+]3c2CCc2ccc4cccnc4c2-3)cc1.[Br-]
CCC1CCCCN1S(=O)(=O)c1ccc(C(=O)Nc2nnc(-c3ccccc3Cl)o2)cc1 (stereo not given)
Cc1ccc(C(=O)CN2C(=O)c3ccccc3S2(=O)=O)cc1
C[C@@H]1C[C@@H]2O[C@H]2/C=C\C=C\C(=O)Cc2c(Cl)c(O)cc(O)c2C(=O)O1
O=C(COc1ccc(Br)cc1Cl)NC(=S)N1CCc2ccccc21
Cc1ccc2c(C(=O)CCl)c(C)[nH]c2c1
Cc1ccc(NC(=O)Nc2nnc(-c3ccncc3)s2)cc1C
Fc1ccc(NC(=S)NNc2ncc(C(F)(F)F)cc2Cl)c(F)c1
CC(=O)N1CCCc2cc(S(=O)(=O)N3CCCC(C(=O)N4CCN(c5cc(C)ccc5C)CC4)C3)ccc21 (stereo not given)
CC(=O)c1cccc(NC(=O)/C=C/c2ccc([N+](=O)[O-])s2)c1
COCC1CCCN(C(=O)c2cc(COc3ccc4ncccc4c3)on2)C1 (stereo not given)
CCCCN(CC)S(=O)(=O)c1ccc(C(=O)Nc2nnc(-c3ccccc3Cl)o2)cc1
CCCCCCc1cc2cc(S(=O)(=O)c3ccc(Cl)cc3)c(=O)oc2cc1O
O=[N+]([O-])c1ccc(NC(=S)NCCc2ccc(Cl)cc2)cc1
N#C/C(=C(/O)COc1ccc(Cl)cc1)c1nc2ccccc2s1
COCCn1c(C)cc(C(=O)COc2ccc(C)nc2[N+](=O)[O-])c1C
S=c1[nH]nc(-c2cc(-c3ccccc3)n[nH]2)n1/N=C/C(Br)=C/c1ccccc1
O=C(Oc1c(-c2ccccc2)c(=O)n2c3c(cccc13)CC2)c1ccccc1
Cc1ccc(C(=O)NC(=S)N(C)C2CCCCC2)cc1Br
CCN(CC)S(=O)(=O)c1ccc(C(=O)Nc2ccc(Cc3ccncc3)cc2)cc1
Cc1ccc(NC(=O)c2ccccc2NS(=O)(=O)c2ccc(F)cc2)cc1S(=O)(=O)N1CCCCC1
CCc1ccc(NC(=O)c2cnc(N3CCN(c4ccccn4)CC3)c3ccccc23)cc1
